Measurements as given in PubChem BioAssay (NCATS).
“And” between values parts separate entries of the source, which are not always exact repeats. Equal values may be shown once. Inconclusive results are not listed. The source made the active and inactive calls. Unless noted, calls follow the shape of the dose curve; as a rule, active = well fitted curve in the direction sought with a large enough effect; inconclusive = small, poorly fitted or top-dose-only effect, or another doubt; inactive = no such curve, though single readings can be large; an effect the other way counts as inactive or inconclusive.

Tests used:
[1] = target: Peroxisome proliferator-activated receptor delta (Homo sapiens) (UniProt Q03181); experiment: qHTS assay for small molecule antagonists of peroxisome proliferator-activated receptor delta signaling (AID 588535; active = well fitted inhibition curve with a large enough effect in the signal ratio, with a control signal flat, not every such curve was filed as active; the % refers to the signal ratio)
Outline: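 Antagonist-mode qHTS using GeneBLAzer PPAR-delta-UAS-bla HEK293T cells; compound exposure 18 hrs at 37 C over a titration. Ratiometric CCF4 fluorescence at 460/530 nm; concentration-response points fitted to the Hill equation.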

[2] = target: Peroxisome proliferator-activated receptor gamma (Homo sapiens) (UniProt P37231); experiment: qHTS assay for small molecule agonists of peroxisome proliferator-activated receptor gamma signaling (AID 588536; active = well fitted curve in the direction sought with a large enough effect in the signal ratio, with a control signal flat, not every such curve was filed as active; the % refers to the signal ratio;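 also: 0% = DMSO basal wells and 100% = rosiglitazone at 2 µM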)
Outline: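 This is an agonist-mode beta-lactamase reporter assay in HEK293 PPAR-gamma-UAS-bla cells with 1% charcoal/dextran FBS. Compound titrations ran 16 h at 37 C before CCF4 detection. EC50 and efficacy are Hill fits scaled to 2 uM rosiglitazone (100%) and DMSO basal.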

[3] = target: Peroxisome proliferator-activated receptor gamma (Homo sapiens) (UniProt P37231); experiment: qHTS assay for small molecule antagonists of peroxisome proliferator-activated receptor gamma signaling (AID 588537; active = well fitted inhibition curve with a large enough effect in the signal ratio, with a control signal flat, not every such curve was filed as active; the % refers to the signal ratio;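 also: reporter cells co-stimulated with 50 nM rosiglitazone agonist during compound treatment; % of control where 0% means no effect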)
Outline: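 Cell-based beta-lactamase assay; GW9662 served as the antagonist control. Stimulation used rosiglitazone, final 50 nM, 16 h, 37 C.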

[4] = target: Vitamin D3 receptor (Homo sapiens) (UniProt P11473); experiment: qHTS assay for small molecule agonists of vitamin D receptor signaling (AID 588543; calls by dose curve;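 also: 0% = DMSO basal and 100% = reference agonist control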)
Outline: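 Reporter cells (HEK293T, VDR-UAS-bla) were seeded in medium with 2% charcoal-stripped serum and incubated 5 h, then compounds in concentration series were added for 16 h at 37 °C. Stimulation was scaled between DMSO basal and 50 nM 1α,25-dihydroxyvitamin D3.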

[5] = qHTS assay for small molecule agonists of retinoid X receptor alpha signaling (AID 588544; calls by dose curve;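 as to activation: 0% = DMSO basal wells and 100% = reference agonist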); settings: HEK293T RXRa-UAS-bla, beta-lactamase reporter, 18 h; 530 nm emission
[6] = target: Retinoic acid receptor RXR-alpha (Homo sapiens) (UniProt P19793); experiment: as above
[7] = target: Thyroid hormone receptor beta (Homo sapiens) (UniProt P10828); experiment: qHTS assay for small molecule agonists of thyroid hormone receptor beta signaling (AID 588545; calls by dose curve;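 also: 0% = DMSO only and 100% = 10 nM T3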)
Outline: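 Beta-lactamase reporter activity under TR response element control is measured in HEK 293 cells after 18 hrs compound exposure. Signal is ratiometric CCF4 fluorescence, 460/530 nm.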

[8] = qHTS assay for small molecule antagonists of retinoid X receptor alpha signaling (AID 588546); settings: HEK293T RXRa-UAS-bla, beta-lactamase ratio, antagonist mode; measured here: W530 green channel, cytotoxicity proxy;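 also: cells stimulated with 9-cis-retinoic acid as agonist; % is scaled to controls: 0 for no effect and ±100 for the full control effect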
Outline: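 Beta-lactamase reporter inhibition, read as CCF4 fluorescence ratio (ex 405, em 460/530 nm) after 2 h at RT. HEK293T UAS-bla cells, 2500/well, were stimulated with 9-cis-RA at 500 or 100 nM final alongside test compound for 18 h at 37 C.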

[9] = target: Voltage-gated inwardly rectifying potassium channel KCNH2 (Homo sapiens) (UniProt Q12809); experiment: qHTS Assay for Small Molecule Inhibitors of the Human hERG Channel Activity (AID 588834);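 also: top concentration of the series differs between compounds; % is scaled to controls: 0 for no effect and ±100 for the full control effect; lower thallium flux fluorescence means stronger hERG block; nearly all actives have a fitted effect of over 50% in size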
Outline: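 Step 1: BacMam hERG transduction of U2OS, 4 hrs RT. Step 2: overnight 37 °C, plate 2000 cells/well, 4 hr. Step 3: FluxOR load, compound 10 min, stimulate, read fluorescence.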

[10] = qHTS assay for small molecule agonists of the antioxidant response element (ARE) signaling pathway (AID 651741; active = well fitted activation curve with a large enough effect in the signal ratio; the % refers to the signal ratio; also: % of control where 0% means no effect)
Outline: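 Agonist activity is measured as ARE-driven beta-lactamase expression in a stable HepG2 reporter line, using 16 h compound treatment at 37 C and a FRET substrate fluorescence readout after 2 h.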

[11] = qHTS assay for small molecule activators of the nuclear factor-kappa B (NF-kB) signaling pathway (AID 651749; active = well fitted activation curve with a large enough effect in the signal ratio; the % refers to the signal ratio; also: series mostly up to about 77 µM; % of control where 0% means no effect); settings: NF-kB-bla ME-180 cells, beta-lactamase FRET ratio, 16 h; stronger effect = higher value
Outline: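 FRET-based beta-lactamase detection in ME-180 cells reports NF-kB response-element-driven transcription following overnight (16 hr) compound treatment.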

[12] = qHTS assay for small molecule disruptors of the mitochondrial membrane potential - 1 hr assay (AID 651754; calls by dose curve; also: % is scaled to controls: 0 for no effect and ±100 for the full control effect; nearly all actives have a fitted effect of over 35% in size)
Outline: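 Read-out: dye fluorescence at 490 nm ex/535 nm em (monomers) and 540 nm ex/590 nm em (aggregates) in HepG2 cells. Compound exposure 1 hr at 37C, followed by 30 min dye loading.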

[13] = qHTS assay for small molecule disruptors of the mitochondrial membrane potential - 5 hr assay (AID 651755; calls by dose curve; also: % is scaled to controls: 0 for no effect and ±100 for the full control effect; nearly all actives have a fitted effect of over 40% in size)
Outline: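 Membrane-potential dye readout: red aggregate (540 ex/590 em) versus green monomer (490 ex/535 em) fluorescence after 30 min dye loading, following 5 hr compound exposure at 37C of overnight-plated HepG2 cells.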

[14] = target: Tumor necrosis factor (Homo sapiens) (UniProt P01375); experiment: qHTS assay to identify small molecules that stimulate Tumor Necrosis Factor-alpha (TNF-alpha) secretion (AID 651757; active = well fitted curve in the direction sought with a large enough effect in the signal ratio; the % refers to the signal ratio; also: 0% is about no effect)
Outline: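 THP-1 cells, 3000/well; compound 17 hrs, 37 C; add cryptate/XL665 anti-TNF-alpha antibody pair; 3 hr RT; TR-FRET (HTRF) read of secreted TNF-alpha. Quantitative HTS format.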

[15] = qHTS assay to identify small molecules that stimulate interleukin-8 (IL-8) secretion (AID 651758; active = well fitted activation curve with a large enough effect in the signal ratio; the % refers to the signal ratio; also: 0% is about no effect)
Outline: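 Secreted IL-8 measured homogeneously by TR-FRET (two labelled anti-IL-8 antibodies, 1-3 h at room temperature) after a 16 h, 37 C compound treatment of THP-1 cells at 2000 cells/well.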

[16] = qHTS assay for environmental chemicals that activate the Aryl hydrocarbon Receptor (AhR) signaling pathway (AID 651777); settings: 1A2-DRE human hepatoma cells, luciferase, 24 h; activation: stronger effect = higher value; also: % of control where 0% means no effect; nearly all actives have a fitted effect of over 15% in size
Outline: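 Human hepatoma 1A2-DRE cells stably carrying a DRE/CYP1A2 promoter–luciferase reporter, 1,200 cells/well, exposed to compound 24 hr at 37 C. Luciferase read by One-Glo luminescence after 30 min at room temperature; increased signal marks AhR activation.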

[17] = target: Peroxisome proliferator-activated receptor alpha (Homo sapiens) (UniProt Q07869); experiment: qHTS assay for small molecule agonists of the peroxisome proliferator-activated receptor alpha (PPARalpha) signaling pathway (AID 651778); settings: PathHunter PPARalpha complementation, chemiluminescence, 6 h; max response: stronger effect = higher value; also: % of control where 0% means no effect
Outline: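 Chemiluminescence from complemented enzyme reported PPARalpha activation in cells after 6 hr of compound treatment at 37 C. The detection reagent was incubated for 60 min at room temperature, and compounds were scored as agonists.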

[18] = qHTS assay for small molecule agonists of the antioxidant response element (ARE) signaling pathway measured by Nrf2-dependant transcriptional activity (AID 720636; active = well fitted curve in the direction sought with a large enough effect in the repeat runs; an effect the other way counts as inactive or inconclusive; also: % of control where 0% means no effect)
Outline: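 ARE-luc HepG2 cells carrying an Nrf2-responsive luciferase reporter, in medium with 1% dialyzed FBS, exposed to compound for 16 hr at 37 C, 5% CO2. Luminescence read 30 min after ONE-Glo addition.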

[19] = qHTS assay for small molecule antagonists of the retinoid-related orphan receptor gamma (ROR-gamma) signaling pathway - cell viability counter screen (AID 720652; active = well fitted curve in the direction sought with a large enough effect in the repeat runs; an effect the other way counts as inactive or inconclusive;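 also: CHO reporter cells with doxycycline-induced ROR-gamma expression; series mostly up to about 92 µM; compound exposure lasted 16 hr before ATP read; % is scaled to controls: 0 for no effect and ±100 for the full control effect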)
Outline: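 CHO RORE-LUC/TET-ROR line, 1,000 cells/well, 37 C 5% CO2 5 hr; cpd or DMSO + doxycycline induction, 16 hr. CellTiter-Glo, 30 min RT, luminescence = ATP content.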

[20] = qHTS assay for small molecule agonists of the antioxidant response element (ARE) signaling pathway measured by Nrf2-dependant transcriptional activity - cell viability counter screen (AID 720653; active = well fitted curve in the direction sought with a large enough effect in the repeat runs; an effect the other way counts as inactive or inconclusive; also: % is scaled to controls: 0 for no effect and ±100 for the full control effect); settings: ARE-bla HepG2 viability, CellTiter-Glo ATP luminescence, 16 h; max response: stronger effect = lower value
Outline: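 Cytotoxicity counter screen: intracellular ATP quantified by CellTiter-Glo luminescence in the same ARE-bla HepG2 plates, after 16 h compound exposure and a 2 h beta-lactamase substrate step.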

[21] = qHTS assay for cell viability of HEK293 cells (AID 743288); settings: ATP luminescence (CellTiter-Glo), 18 h; max response: stronger effect = lower value; also: % is scaled to controls: 0 for no effect and ±100 for the full control effect; nearly all actives have a fitted effect of over 50% in size
Outline: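 Viable-cell counts were inferred from luciferase-based ATP content in HEK293 cells seeded at 2,000/well, pre-incubated ≥5 h, then dosed with DMSO-solubilised compounds for 18 h at 37 C.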

[22] = qHTS assay for cell viability of the p53RE-bla HCT-116 cell line (AID 743292); also: % is scaled to controls: 0 for no effect and ±100 for the full control effect; nearly all actives have a fitted effect of over 55% in size
Outline: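 CellSensor p53RE-bla HCT-116 cells (4,000/well) pre-incubated 5 h at 37 C, then exposed to compounds in DMSO for 16 h at 37 C. Viability read as ATP content by CellTiter-Glo luminescence after 30 min at room temperature.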

[23] = target: Nuclear receptor subfamily 1 group I member 2 (Rattus norvegicus) (UniProt Q9R1A7); experiment: qHTS assay for small molecule activators of the rat pregnane X receptor (rPXR) signaling pathway (AID 651751; call rule not given here; also: 0% is about no effect); settings: rPXR reporter cells, luciferase (One-Glo), 24 h
[24] = qHTS assay for small molecule activators of the human pregnane X receptor (PXR) signaling pathway (AID 720659; call rule not given here; also: 0% is about no effect)

Sequence of Peroxisome proliferator-activated receptor gamma (Homo sapiens) (P37231 whole entry, looked up): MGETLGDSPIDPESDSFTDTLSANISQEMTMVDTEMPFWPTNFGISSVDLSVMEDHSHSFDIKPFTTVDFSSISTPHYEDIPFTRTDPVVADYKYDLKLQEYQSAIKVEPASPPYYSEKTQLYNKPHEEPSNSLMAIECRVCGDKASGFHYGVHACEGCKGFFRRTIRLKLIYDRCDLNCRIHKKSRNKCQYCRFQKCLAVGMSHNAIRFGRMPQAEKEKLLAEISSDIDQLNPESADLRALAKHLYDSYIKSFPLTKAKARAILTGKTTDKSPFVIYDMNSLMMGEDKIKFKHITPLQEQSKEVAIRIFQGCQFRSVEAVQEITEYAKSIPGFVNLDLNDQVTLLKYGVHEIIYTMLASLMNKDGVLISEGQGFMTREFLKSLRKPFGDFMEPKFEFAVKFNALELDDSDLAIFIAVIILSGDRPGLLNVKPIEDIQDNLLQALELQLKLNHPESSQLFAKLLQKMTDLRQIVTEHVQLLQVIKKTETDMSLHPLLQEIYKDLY
Sequence of Retinoic acid receptor RXR-alpha (Homo sapiens) (P19793 whole entry, looked up): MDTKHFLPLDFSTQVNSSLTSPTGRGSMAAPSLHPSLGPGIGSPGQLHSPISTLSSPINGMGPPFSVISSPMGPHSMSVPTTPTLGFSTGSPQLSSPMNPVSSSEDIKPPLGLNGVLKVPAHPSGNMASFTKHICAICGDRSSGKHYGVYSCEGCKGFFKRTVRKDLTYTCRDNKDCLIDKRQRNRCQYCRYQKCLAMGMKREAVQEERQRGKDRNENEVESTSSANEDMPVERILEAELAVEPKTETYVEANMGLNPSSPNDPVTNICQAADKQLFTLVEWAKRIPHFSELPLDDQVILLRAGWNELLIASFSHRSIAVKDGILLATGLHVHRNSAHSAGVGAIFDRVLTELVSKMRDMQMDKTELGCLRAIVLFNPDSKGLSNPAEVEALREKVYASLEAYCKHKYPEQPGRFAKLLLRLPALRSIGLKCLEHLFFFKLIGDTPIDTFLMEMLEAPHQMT
Sequence of Thyroid hormone receptor beta (Homo sapiens) (P10828 whole entry, looked up): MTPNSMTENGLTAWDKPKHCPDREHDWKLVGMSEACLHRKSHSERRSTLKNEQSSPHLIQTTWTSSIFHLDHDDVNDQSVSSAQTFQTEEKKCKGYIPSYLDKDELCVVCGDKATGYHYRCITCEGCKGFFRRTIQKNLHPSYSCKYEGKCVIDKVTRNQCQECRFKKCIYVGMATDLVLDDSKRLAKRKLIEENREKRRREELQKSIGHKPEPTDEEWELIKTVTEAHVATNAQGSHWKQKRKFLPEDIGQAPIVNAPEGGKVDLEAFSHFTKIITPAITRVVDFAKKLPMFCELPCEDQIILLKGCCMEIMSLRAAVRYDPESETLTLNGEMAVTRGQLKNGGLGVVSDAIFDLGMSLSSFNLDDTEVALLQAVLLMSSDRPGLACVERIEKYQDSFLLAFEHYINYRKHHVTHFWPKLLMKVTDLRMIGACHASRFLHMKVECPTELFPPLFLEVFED
Sequence of Peroxisome proliferator-activated receptor alpha (Homo sapiens) (Q07869 whole entry, looked up): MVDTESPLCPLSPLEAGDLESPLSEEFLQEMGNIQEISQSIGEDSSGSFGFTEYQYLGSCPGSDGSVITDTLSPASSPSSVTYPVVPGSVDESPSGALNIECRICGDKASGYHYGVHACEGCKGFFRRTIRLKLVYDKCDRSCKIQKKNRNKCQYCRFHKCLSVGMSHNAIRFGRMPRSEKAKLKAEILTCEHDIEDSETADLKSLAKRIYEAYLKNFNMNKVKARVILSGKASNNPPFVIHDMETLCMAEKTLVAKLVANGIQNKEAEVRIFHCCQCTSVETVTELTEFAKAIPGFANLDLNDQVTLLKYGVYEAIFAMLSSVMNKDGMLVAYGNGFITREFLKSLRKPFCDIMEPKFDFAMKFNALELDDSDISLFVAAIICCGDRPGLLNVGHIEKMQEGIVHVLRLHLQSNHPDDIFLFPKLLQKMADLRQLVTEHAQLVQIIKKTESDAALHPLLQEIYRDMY
Sequence of Nuclear receptor subfamily 1 group I member 2 (Rattus norvegicus) (Q9R1A7 whole entry, looked up): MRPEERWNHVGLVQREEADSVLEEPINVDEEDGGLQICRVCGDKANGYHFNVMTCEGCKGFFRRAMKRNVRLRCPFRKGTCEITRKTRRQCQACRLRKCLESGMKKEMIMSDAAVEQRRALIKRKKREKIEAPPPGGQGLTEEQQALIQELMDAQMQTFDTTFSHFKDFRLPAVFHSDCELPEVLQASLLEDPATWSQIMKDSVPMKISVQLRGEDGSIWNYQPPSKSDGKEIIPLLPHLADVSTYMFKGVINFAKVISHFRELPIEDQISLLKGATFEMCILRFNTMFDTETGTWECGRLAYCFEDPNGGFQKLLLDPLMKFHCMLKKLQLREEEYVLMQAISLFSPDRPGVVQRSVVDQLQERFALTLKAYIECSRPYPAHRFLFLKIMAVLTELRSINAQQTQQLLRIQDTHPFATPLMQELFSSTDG
Sequence of Peroxisome proliferator-activated receptor delta (Homo sapiens) (Q03181 whole entry, looked up): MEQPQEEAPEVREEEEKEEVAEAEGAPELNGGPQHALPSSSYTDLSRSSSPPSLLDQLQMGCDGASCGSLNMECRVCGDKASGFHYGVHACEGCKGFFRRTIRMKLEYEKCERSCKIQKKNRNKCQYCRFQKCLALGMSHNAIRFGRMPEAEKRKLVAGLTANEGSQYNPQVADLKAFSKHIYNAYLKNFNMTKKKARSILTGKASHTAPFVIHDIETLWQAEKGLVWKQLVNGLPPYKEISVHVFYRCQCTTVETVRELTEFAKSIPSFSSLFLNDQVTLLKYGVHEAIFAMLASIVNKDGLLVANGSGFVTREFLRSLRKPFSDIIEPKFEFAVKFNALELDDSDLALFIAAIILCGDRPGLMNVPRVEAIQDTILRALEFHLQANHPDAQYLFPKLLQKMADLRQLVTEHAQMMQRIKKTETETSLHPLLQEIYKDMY
Sequence of Vitamin D3 receptor (Homo sapiens) (P11473 whole entry, looked up): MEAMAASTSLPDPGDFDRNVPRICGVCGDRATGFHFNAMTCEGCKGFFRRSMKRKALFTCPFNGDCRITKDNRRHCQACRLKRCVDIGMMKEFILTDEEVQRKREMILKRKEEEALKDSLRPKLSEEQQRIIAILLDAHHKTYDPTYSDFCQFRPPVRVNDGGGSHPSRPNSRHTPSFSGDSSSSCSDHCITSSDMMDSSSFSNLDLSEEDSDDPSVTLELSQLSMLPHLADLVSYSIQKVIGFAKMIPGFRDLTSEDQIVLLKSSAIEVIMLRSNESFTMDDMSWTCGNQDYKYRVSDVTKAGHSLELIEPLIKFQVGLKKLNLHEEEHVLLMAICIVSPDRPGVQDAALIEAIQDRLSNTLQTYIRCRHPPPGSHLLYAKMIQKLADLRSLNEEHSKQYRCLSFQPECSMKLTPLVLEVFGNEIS
Sequence of Voltage-gated inwardly rectifying potassium channel KCNH2 (Homo sapiens) (Q12809 whole entry, looked up): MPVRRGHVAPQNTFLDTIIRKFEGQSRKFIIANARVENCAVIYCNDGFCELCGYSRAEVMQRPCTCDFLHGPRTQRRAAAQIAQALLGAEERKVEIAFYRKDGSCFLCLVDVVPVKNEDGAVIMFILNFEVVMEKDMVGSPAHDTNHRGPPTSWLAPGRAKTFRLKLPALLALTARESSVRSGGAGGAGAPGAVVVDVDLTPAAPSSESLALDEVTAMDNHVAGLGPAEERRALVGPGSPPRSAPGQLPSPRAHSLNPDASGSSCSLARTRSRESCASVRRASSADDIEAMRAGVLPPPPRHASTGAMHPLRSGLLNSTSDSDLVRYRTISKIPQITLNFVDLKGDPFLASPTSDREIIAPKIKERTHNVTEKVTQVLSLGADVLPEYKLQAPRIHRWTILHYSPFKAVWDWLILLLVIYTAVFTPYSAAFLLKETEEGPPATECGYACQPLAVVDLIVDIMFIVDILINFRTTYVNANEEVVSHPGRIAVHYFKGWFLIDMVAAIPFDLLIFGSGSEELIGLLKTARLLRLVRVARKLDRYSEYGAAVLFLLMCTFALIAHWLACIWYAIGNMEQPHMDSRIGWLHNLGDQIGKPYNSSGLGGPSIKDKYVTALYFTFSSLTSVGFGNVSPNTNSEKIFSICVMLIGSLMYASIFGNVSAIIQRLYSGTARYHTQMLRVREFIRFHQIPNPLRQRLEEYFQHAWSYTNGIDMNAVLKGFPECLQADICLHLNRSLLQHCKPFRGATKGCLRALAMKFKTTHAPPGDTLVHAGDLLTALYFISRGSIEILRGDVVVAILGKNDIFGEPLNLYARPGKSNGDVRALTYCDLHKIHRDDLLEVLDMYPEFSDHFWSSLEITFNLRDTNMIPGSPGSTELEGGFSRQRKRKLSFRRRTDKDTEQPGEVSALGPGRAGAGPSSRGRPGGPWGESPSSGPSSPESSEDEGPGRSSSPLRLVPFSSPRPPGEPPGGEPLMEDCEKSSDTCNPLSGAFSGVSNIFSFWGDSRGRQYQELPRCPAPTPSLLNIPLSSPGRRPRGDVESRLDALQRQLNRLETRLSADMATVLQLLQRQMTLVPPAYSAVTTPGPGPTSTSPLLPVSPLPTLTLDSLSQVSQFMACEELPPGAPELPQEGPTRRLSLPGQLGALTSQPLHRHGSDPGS
Sequence of Tumor necrosis factor (Homo sapiens) (P01375 whole entry, looked up): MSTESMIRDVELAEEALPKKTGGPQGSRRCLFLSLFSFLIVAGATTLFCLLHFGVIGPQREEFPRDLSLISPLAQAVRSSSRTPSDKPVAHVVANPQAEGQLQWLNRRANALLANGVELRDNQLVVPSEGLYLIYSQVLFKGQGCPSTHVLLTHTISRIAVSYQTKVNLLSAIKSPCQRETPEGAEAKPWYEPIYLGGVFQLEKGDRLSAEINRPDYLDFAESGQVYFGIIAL

CC(CCC(=O)O)(c1ccc(O)cc1)c1ccc(O)cc1
inactive: outcome [1] | outcome [2] | Potency [3] | Potency [4] | Potency [6] | Potency [7] | Potency [9] | Potency [10] | activation [11] 0.0681% and 0.181% | Potency [12] | Potency [13] | Potency [14] | Potency [15] | activation [16] 2.27% and -1.21% | max response [17] -9.77% and -1.13% | Potency [18] | Potency [19] | max response [20] -5.33% and -3.83% | max response [21] -3.82% and -8.09% | Potency [22] | max response [23] -1.81% and -3.54% | outcome [24]
-8.9% and -10.2%: max response [5]
0.685% and -9.17%: max response [8]
